Experimental data reported in PubChem BioAssay (NCATS).

molecular target: Nicotinamide N-methyltransferase (Homo sapiens) (UniProt P40261); test: Confirmatory Screen for Target Class Profiling of Small Molecule Inhibitors of Methyltransferases (AID 1745852); settings: MTase-Glo luminescence, SAH detection, recombinant enzyme; measured here: NNMT max response; stronger effect = lower value
Sequence (P40261 whole entry, looked up): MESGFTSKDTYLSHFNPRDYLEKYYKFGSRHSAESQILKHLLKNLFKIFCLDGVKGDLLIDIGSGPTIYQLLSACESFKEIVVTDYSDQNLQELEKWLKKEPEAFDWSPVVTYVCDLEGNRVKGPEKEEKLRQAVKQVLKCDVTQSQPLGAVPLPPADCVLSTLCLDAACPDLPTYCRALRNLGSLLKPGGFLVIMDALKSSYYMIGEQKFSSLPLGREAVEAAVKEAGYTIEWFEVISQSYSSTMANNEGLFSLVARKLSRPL

SMILES | activity
COCCN(C)Cc1ccc2nc3sc(C(=O)N(C)C4CCCCC4)cn3c2c1 | 1.46%
CNC1CCN(C(Cc2cccc(-c3ccncc3)c2)C(=O)c2sc3c(F)ccc(F)c3c2Cl)CC1 (stereo unspecified) | -78%
COc1cc2c(Nc3ccc(Cl)c(Cl)c3F)ncnc2cc1OCC1C[C@@H]2CN(C)C[C@@H]2C1 (stereo partly specified) | -73.4%

molecular target: Phenylethanolamine N-methyltransferase (Homo sapiens) (UniProt P11086); test: as above; settings: MTase-Glo luminescence, SAH detection, recombinant enzyme; measured here: PNMT max response; stronger effect = lower value
Sequence (P11086 whole entry, looked up): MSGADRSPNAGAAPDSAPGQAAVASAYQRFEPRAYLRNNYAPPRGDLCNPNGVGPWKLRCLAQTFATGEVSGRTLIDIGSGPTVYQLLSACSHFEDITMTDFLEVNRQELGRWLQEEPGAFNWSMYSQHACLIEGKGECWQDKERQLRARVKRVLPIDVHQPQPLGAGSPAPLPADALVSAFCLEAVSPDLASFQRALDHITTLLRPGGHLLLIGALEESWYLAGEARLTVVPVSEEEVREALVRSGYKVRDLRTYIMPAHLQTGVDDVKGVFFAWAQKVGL

SMILES | activity
COCCN(C)Cc1ccc2nc3sc(C(=O)N(C)C4CCCCC4)cn3c2c1 | -2.94%
CNC1CCN(C(Cc2cccc(-c3ccncc3)c2)C(=O)c2sc3c(F)ccc(F)c3c2Cl)CC1 (stereo unspecified) | -11.9%
COc1cc2c(Nc3ccc(Cl)c(Cl)c3F)ncnc2cc1OCC1C[C@@H]2CN(C)C[C@@H]2C1 (stereo partly specified) | -80.2%
